GCN5L2 inh – GCN5L2 (KAT2A) acetyltransferase inhibition; GCN5L2 HAT assay, ThioGlo1 CoA-SH fluorescence; Potency, µM (doses to about 58.9 µM), without a hit: at the highest dose activity change, negative = inhibition, hits mostly inhibitors; 390,000 compounds, 0.21% hits
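ThioGlo1-coupled HAT assay: 20nM GCN5L2, 70uM acetyl-CoA, 75uM H3(1-25) peptide, pH 7.5. Fluorescence read at 340/540nm at start and after 20 min at room temperature.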
rTrxR1 inhibitor – rat TrxR1 inhibition | Potency, µM (titrated, usually from 114 µM), for inactives: at the top dose activity change, negative = inhibition, hits mostly inhibitors | 390,000 compounds, 1% hits | recombinant rTrxR1, NADPH fluorescence consumption, selenite substrate | O89049 | AID 588453; further: nearly all actives have a fitted effect of over 65% in size
Target sequence (O89049 whole entry, looked up): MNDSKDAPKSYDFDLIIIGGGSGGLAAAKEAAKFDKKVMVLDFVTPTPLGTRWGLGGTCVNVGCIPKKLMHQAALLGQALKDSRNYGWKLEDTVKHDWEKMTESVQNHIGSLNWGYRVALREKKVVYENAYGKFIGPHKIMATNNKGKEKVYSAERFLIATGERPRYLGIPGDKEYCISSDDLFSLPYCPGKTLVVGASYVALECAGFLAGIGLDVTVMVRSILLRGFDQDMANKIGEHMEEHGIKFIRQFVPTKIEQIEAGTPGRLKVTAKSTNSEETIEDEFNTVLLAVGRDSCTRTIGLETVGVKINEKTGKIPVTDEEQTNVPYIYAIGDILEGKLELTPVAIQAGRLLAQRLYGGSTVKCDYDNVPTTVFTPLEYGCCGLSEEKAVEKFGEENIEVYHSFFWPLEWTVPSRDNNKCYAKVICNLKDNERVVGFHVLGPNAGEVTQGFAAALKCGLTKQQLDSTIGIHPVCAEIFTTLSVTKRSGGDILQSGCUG
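Rat TrxR1 (90 nM in the dispensed reagent) was pre-reduced with 400 uM NADPH for 5 min at room temperature, then incubated with compound for 15 min. After 400 uM selenite was added, NADPH fluorescence (Ex 340/Em 450 nm) was followed for 8 min.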
TrxR1 substrate – is turned over as a substrate by rat TrxR1. O89049. purified TrxR1 substrate turnover, NADPH consumption readout. Potency, µM (top dose mostly 114 µM), inactives show at the top dose activity change, negative = substrate turnover. 390,000 compounds, 0.01% hits; further: nearly all actives have a fitted effect of over 50% in size
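Rat TrxR1, dispensed at 90 nM, was prereduced with 400 uM NADPH (final) for 5 min at ~22 deg C, then incubated with compound 15 min before 400 uM selenite. A first-read NADPH fluorescence drop versus no-compound background flagged substrates.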
VDR inh – inhibitors of human vitamin D receptor; P11473; VDR-SRC2-3 peptide fluorescence polarization, 2 h; Potency, µM, without a hit: max response, negative = inhibition, most hits filed as inhibitors; 400,000 compounds, 0.93% hits
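Signal is fluorescence polarization, reporting how far test compounds block the interaction of VDR with the SRC2-3 coregulator peptide after a 2 h room-temperature incubation.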
Numbers without * were called inactive; u = inconclusive; x = no result given; ! = not active in a repeat; [ ] = another dose, or the depositor's remark. The list is not random: actives were taken first. Their share in the collection is about 1.8%. The call rests on the fitted dose curve; in most records, active means well fitted curve in the direction sought with a large enough effect; inconclusive means small, poorly fitted or top-dose-only effect, or another doubt; inactive means no such curve, though single readings can be large; an effect the other way counts as inactive or inconclusive. On the % scale 0 is the no-effect control and ±100 the full control effect; potency means the concentration at half of the fitted maximal effect.

SMILES | GCN5L2 inh | rTrxR1 inhibitor | TrxR1 substrate | VDR inh
CC(C)(C)n1ncc2c(=O)n(Cc3c(Cl)cccc3Cl)cnc21 | x | 6.2% | -0.6% | x
COc1cc(/C=C/C(=O)c2ccc(C)cc2)ccc1OCC#N | -13.4% | u | -8.4% | 50.1µM*
COc1ccccc1NS(=O)(=O)c1cc(NC(=O)Nc2ccccc2)ccc1N1CCCCC1 | -4.4% | 9.1% | -2.5% | -6.3%
O=C1C=CC(=Nc2ccc3c(c2)Cc2cc(F)ccc2-3)O1 | x | 3.16µM* | 6.0% | 56.2µM*
O=C(Nc1ccc(C(=O)N2CCC(N3CCCC3)CC2)cc1)c1ccc(Br)o1 | -5.3% | 56.2µM* | 1.9% | -6.1%
O=C1NC(=O)C(c2ccccc2[N+](=O)[O-])=C1Nc1ccc(O)c(Cl)c1 | u | 2.67µM*! | -2.6%[57.1 µM] | 44.7µM*!
COc1ccc(C(=O)CCN2CCN(c3ccccc3F)CC2)cc1 | -8.1% | 1.58µM* | 3.9% | 22.4µM*
O=C(O)[C@H]1C[C@@H](CP(=O)(O)O)CCN1 | -5.6% | 23.0% | 4.2% | -20.6%
COC(=O)C1=C(C)N(Cc2ccccc2)C(=O)/C1=C\c1ccco1 | -15.1% | 50.1µM* | 11.5% | u
C/C=C/C=C/C(=O)N1CC2(CC(c3cccc(NC(=O)CCCCC)c3)=NO2)C[C@H]1C(N)=O (some centres not stated) | -5.2% | 28.2µM* | 0.0% | 79.4µM*
CCS(=O)(=O)c1ccc2oc(Nc3cc(C)cc(C)c3)nc2c1 | -11.3% | 19.2% | 5.6% | 0.0%
Cn1c(=O)c([N+](=O)[O-])c(NCCCn2ccnc2)c2ccccc21 | 1.1% | 14.4%[57.1 µM] | 4.1%[57.1 µM] | 2.3%
O=C(/C=C/c1ccco1)Nc1ccccc1C(=O)O | -12.4% | 14.1µM* | -6.8%[57.1 µM] | -14.5%
Cc1cc(C)c2c(c1)NC(C(=O)O)C1CC=CC21 (configuration not stated) | 28.2µM* | 3.98µM* | 1.7% | 57.5%
C=CCOc1ccc(C2/C(=C(\O)c3ccc(F)cc3)C(=O)C(=O)N2CCCN(C)C)cc1 (configuration not stated) | -4.4% | 35.5µM* | -4.2% | -22.4%
COc1ccc(C(=O)NC(Cc2c[nH]c3ccccc23)C(=O)O)cc1 (configuration not stated) | 0.8% | 13.6% | 2.9% | 13.0%
O=[N+]([O-])c1ccc(C2Nc3cccc4cccc(c34)N2)cc1 | -5.5% | 35.5µM* | -7.0% | -20.8%
CCC(c1nnc(SCc2nc3ccccc3s2)n1Cc1ccccc1)N(C)C (configuration not stated) | -2.5% | -1.4%[57.1 µM] | 5.9% | 12.6%
COc1ccc(CNC(=O)CN2C(=O)CSc3ccc(S(=O)(=O)N4CCC(C)CC4)cc32)cc1 | 0.5% | 1.4%[57.1 µM] | -5.7%[57.1 µM] | 7.6%
CCCN(CCC)C1CC(=O)N(Cc2ccccc2)C1=O (configuration not stated) | 0.4% | 20µM* | 7.1% | -1.6%
CCc1c(C)sc(NC(=O)c2cc(CC(C)C)on2)c1C#N | -3.3% | 9.6%[57.1 µM] | -3.3%[57.1 µM] | -22.9%
CCOc1ccc(C2/C(=C(/O)c3ccc(F)cc3)C(=O)C(=O)N2CCCN(C)C)cc1 (configuration not stated) | -32.3% | 10.3%[57.1 µM] | 4.1%[57.1 µM] | 1.8%
COc1ccc(NC(=S)Nc2cccc([N+](=O)[O-])c2)cc1 | -0.2% | 17.8µM* | -5.7% | -5.6%
O=[N+]([O-])c1ccc(N2CCOCC2)cc1O | -6.7% | -10.8% | -9.0% | -0.9%
CN(Cc1ccco1)c1ccnc(-c2cccc(NS(C)(=O)=O)c2)n1 | -14.0% | x | x | u
SMILES | GCN5L2 inh | rTrxR1 inhibitor | TrxR1 substrate | VDR inh
COc1ccc(NC(=O)c2cccc([N+](=O)[O-])c2)cc1 | -4.0% | 5.0%[57.1 µM] | 4.8% | 2.7%
CCCCC/C=C\CC(O)/C=C/c1cccc(CC(O)CCCCO)n1 (configuration not stated) | -5.3% | u | 5.4%[57.1 µM] | 50.1µM*!
Cc1ccc(C)c(S(=O)(=O)N2CCN(C(=O)/C=C/c3ccco3)CC2)c1 | u | 7.94µM* | 2.3% | 89.1µM*
O=C1C2C3C=CC(C3=C3CCCCC3)C2C(=O)N1c1ccccc1 (configuration not stated) | -0.5% | 20µM* | 4.4% | -4.8%
Cc1ccc(Cn2ncc(Cl)c(Cl)c2=O)cc1 | -8.3% | 6.31µM* | 5.1% | -16.4%
O=C(Nc1nc(=O)n(C(=O)c2cccc(C(F)(F)F)c2)s1)c1ccccc1 | -0.1% | u | -9.2% | 14.1µM*
COc1ccccc1-c1cc(C(F)(F)F)nc(S(=O)(=O)CCCC(=O)Nc2ccc(F)c(Cl)c2)n1 | -6.2% | 74.7% | 80.5% | u
CC(=O)OC1(C(C)=O)CCC2C3CC(C(F)(F)F)C4=CC(=O)CCC4(C)C3CCC21C (configuration not stated) | x | 15.8µM* | 0.4% | u
O=[N+]([O-])c1ccc(Nc2nc(NCCN3CCOCC3)nc(Nc3ccc(Cl)cc3)n2)cc1 | x | 9.2% | -4.2% | x
O=[N+]([O-])c1ccc(S(=O)(=O)N2CCSC2c2ccco2)cc1 (configuration not stated) | -13.1% | -13.9% | 4.4% | 79.4µM*
CCC[N+](C)(C)c1ccc(/C=C/c2ccnc3ccccc23)cc1 | x | -25.4% | -10.8% | x
COc1ccc(/C(C)=N/Nc2nc(C)c(C(C)=O)s2)cc1 | -0.7% | 17.6% | 1.5% | -1.4%
COc1ccc(CN2CC[C@H]3C=CC[C@@H](C(=O)NCc4cccnc4)[C@H]3C2=O)cc1OC | x | -15.7% | -1.2% | x
Oc1cccc(C2c3[nH]c4ccccc4c3CCN2Cc2ccc3c(c2)CCO3)c1 (configuration not stated) | -4.4% | 12.7%[57.1 µM] | 6.7%[57.1 µM] | 3.9%
COc1cccc2c1C(=O)C=C(C)C2=O | -2.2% | 21.3%[57.1 µM] | 15.5%[57.1 µM] | 39.8µM*
COC1=CC(=O)C(O)=C(CCCCCCC/C=C/CCCCCCCC2=C(O)C(=O)C=C(OC)C2=O)C1=O | x | -0.5% | 3.0% | 44.7µM*
CCOc1ccc(-c2nnc(SCC(=O)Nc3cccc(C#N)c3)o2)cc1 | -7.2% | 35.5µM* | -6.8% | -1.5%
O=C(NCS(=O)(=O)c1ccccc1)c1ccccc1 | 2.4% | 44.7µM* | 4.1% | -1.2%
C=CC(=O)N1C/C(=C/c2ccc(Cl)cc2)C(=O)/C(=C\c2ccc(Cl)cc2)C1 | x | u | -11.5% | u
Cc1ccc(S(=O)(=O)CCC(=O)Oc2ccc3c(C)cc(=O)oc3c2)cc1 | -17.1% | 70.8µM* | 381.5% | u
Cc1c(Cl)sn(-c2ccc(Cl)cc2)c1=O | 10µM* | 5.01µM* | -11.6% | 44.7µM*
O=C(c1ccco1)N1CCc2ccccc21 | -3.3% | 12.0% | 1.7% | 1.3%
CC1(C)OC(=O)C(=Cc2ccc(-c3ccc(S(N)(=O)=O)cc3)o2)C(=O)O1 | u | -18.9% | 2.2% | 79.4µM*
COC(=O)N1CCC2(CCCN(Cc3ccc(C#N)cc3)C2)CC1 | -10.0% | x | x | u
O=C(Cc1ccccc1Cl)NO | x | 6.3% | 0.1% | x
N#Cc1nc(Cc2ccccc2)oc1NCc1cccnc1 | -1.8% | 7.7% | -2.8% | -8.2%
CCOC(=O)[C@H]1[C@H]2COc3ccc(C)cc3[C@@H]2N2C(=O)CN(Cc3ccco3)C(=O)[C@@]12C | 0.2% | 56.2µM* | 3.1% | u
CC(=O)NC1C(=O)N(CCN2CCOCC2)c2ccc(Br)cc21 (configuration not stated) | -3.0% | 4.3% | 5.2%[0.0914 µM] | u
CCc1nnc(NC(=O)c2nc(S(=O)(=O)Cc3ccc(C)cc3)ncc2Cl)s1 | -1.2% | 44.7µM* | 0.6% | 22.4µM*
COc1ccc(C(=O)CCN2CCCCCC2)cc1 | -3.1% | 0.794µM* | 6.5% | 28.2µM*
